# Over roughly 33,000 sequences, “E-score (-0.5 to 0.5)” has its median near -0.021; the highest 2% begin near 0.32. The list comes from a sample in which the highest values are over-represented; it also holds similar and randomly drawn sequences.
# Molecular target: T1, Zap1 (UniProt P47043)
# T1 sequence: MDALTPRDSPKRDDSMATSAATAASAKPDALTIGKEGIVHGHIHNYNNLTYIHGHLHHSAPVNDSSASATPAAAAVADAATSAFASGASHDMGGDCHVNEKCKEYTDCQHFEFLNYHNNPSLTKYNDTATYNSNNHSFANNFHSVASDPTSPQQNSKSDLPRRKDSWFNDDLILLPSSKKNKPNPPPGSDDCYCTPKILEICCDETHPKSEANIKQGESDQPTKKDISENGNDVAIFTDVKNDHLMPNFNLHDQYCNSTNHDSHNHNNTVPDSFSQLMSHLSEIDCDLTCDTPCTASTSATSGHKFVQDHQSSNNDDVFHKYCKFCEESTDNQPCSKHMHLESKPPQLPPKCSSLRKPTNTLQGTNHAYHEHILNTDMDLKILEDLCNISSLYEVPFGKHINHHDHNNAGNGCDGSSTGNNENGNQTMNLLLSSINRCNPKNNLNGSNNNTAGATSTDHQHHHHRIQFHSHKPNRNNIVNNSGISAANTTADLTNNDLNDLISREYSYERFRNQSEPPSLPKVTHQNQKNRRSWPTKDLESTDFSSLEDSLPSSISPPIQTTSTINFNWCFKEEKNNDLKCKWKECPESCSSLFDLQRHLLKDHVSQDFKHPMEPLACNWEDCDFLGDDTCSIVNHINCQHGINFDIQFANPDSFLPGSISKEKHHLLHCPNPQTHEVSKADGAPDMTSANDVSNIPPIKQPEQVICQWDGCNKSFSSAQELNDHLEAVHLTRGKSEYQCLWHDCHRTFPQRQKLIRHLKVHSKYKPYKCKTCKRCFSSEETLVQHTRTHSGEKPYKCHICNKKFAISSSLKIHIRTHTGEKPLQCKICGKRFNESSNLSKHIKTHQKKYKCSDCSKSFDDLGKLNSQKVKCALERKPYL
# Test: PBM E-score (8-mer binding enrichment) (E-score (-0.5 to 0.5)); higher = stronger / more preferred TF binding
# Conditions: protein concentration: 200 nM; construct: GST-full length
# Outline: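 Universal all-10-mer Agilent arrays, fresh or stripped once, were converted to double-stranded form by primer extension. GST-tagged yeast transcription factors from PURExpress in vitro transcription/translation, full-length or DNA-binding domain only, were applied at about 100-200 nM and detected with fluorescent anti-GST. After masliner normalisation, the Universal PBM Analysis Suite scored each ungapped eight-base word together with its reverse complement by E-score.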
row,Sequence,PBM E-score
1,AGTAAACC,0.177
2,TGTTACAA,0.098
3,GCCGGTCA,0.0353
4,ACCGCACT,0.109
5,GCGAACCC,0.00303
6,ACCCGAAT,0.254
7,GGGTTTAC,0.316
8,ACAGGTTA,0.398
9,GTAGGGCA,-0.143
10,AACCTACT,0.135
11,ATCCAGTC,-0.137
12,ACCTGTTG,0.265
13,GGGTTATA,0.474
14,AGTTATCA,0.186
15,GTTGTATA,0.117
16,AGTCACGA,0.0207
17,GAGGTACC,0.432
18,GGGTTGGA,0.16
19,TGGTACAA,0.146
20,ATTAACAC,0.172
21,AACCTGAA,0.144
22,GCTTCCGA,-0.0201
23,ACTAAAGA,0.00061

row,Sequence,PBM E-score
1,ACGGTGAC,-0.0408
2,AAGGTCTG,0.15
3,CGCCTCAA,-0.107
4,GGGGTTCA,0.0745
5,AGCAGGGG,-0.0612
6,CGGGATCC,-0.0153
7,GGAGGTTA,0.36
8,ATTGAATG,0.113
9,CAAGGTAA,0.191
10,AGGTAATA,0.263
11,GCCCTATA,-0.144
12,CTAACCTA,0.327
13,ACCTATCC,0.152
14,ACGGTTGG,-0.0119
15,CCCCTAAG,0.158
16,CAGGTAAA,0.133
17,CTACCCCC,-0.295
18,ATCCCTAG,0.0856
19,TACAGCCA,-0.0777
20,CAAAAACC,0.302
21,CACCCTAC,0.328
22,TCACAGCA,0.124
23,AAGGTTAC,0.475

row,Sequence,PBM E-score
1,CACAACAA,0.0567
2,CCCCCCAA,-0.371
3,GAGTTAAC,0.00603
4,AACCGGTG,-0.0964
5,GGGGTTAC,0.464
6,CGTTATTA,0.114
7,GTGTTAAA,0.0467
8,AACCATGA,0.357
9,CTTAGGGC,0.0876
10,CCCCTCGG,0.34
11,GGCCTCGA,0.00761
12,AGGTCACA,0.359
13,AGGGGGTA,0.0442
14,AGTGACAC,-0.119
15,CGCGGCAG,-0.049
16,CCAATAGA,-0.224
17,AGACCCTA,0.298
18,ATGACCCG,0.269
19,CTGGTGAA,-0.0889
20,ATTGGTTA,0.402
21,GCCATATA,0.0242
22,AAGTACCA,0.211
23,GAGGTCAA,0.21

row,Sequence,PBM E-score
1,CTCGCTTA,-0.0929
2,AGAACCCG,0.223
3,ACGTAACT,0.0456
4,TTAACCAA,0.317
5,GAAGGTCA,0.232
6,CTTAAGGA,0.119
7,GTAGGTGA,0.0614
8,CCCTTTAA,0.286
9,GAGTCACC,0.0467
10,GGAGGTCA,0.136
11,ATCCTTTG,0.161
12,ACGTACCT,-0.126
13,CAAGGTTC,0.0224
14,CCACAACG,0.0128
15,AACTAACT,0.00107
16,AACCCCCG,-0.149
17,AGGTTAAT,0.315
18,ATTATATA,0.207
19,GAACCTCA,0.189
20,CCGGTTTC,0.0368
21,CGATACCC,0.275
22,AGGGAGAA,-0.148
23,GGGGTAAA,0.269

row,Sequence,PBM E-score
1,CGTCGAGC,-0.244
2,TACCAAAA,0.161
3,AAAAGGTA,0.405
4,AAGTATGT,-0.00136
5,CAACCGAA,0.199
6,AACCAGGT,0.201
7,CCGGGGTC,0.348
8,GCCTTACC,0.0234
9,TAAGGGTA,0.433
10,CACCATAA,0.0248
11,CCACCCAA,-0.0177
12,ACGGGTTA,0.408
13,CTGAGCCC,-0.179
14,CCGGTGCG,0.0015
15,GTGGATGA,0.014
16,AACTAAAC,0.181
17,CGGTAACC,0.47
18,CAGCCAAG,-0.242
19,ATACCCCA,0.383
20,AAGCTTGT,0.15
21,AGGGGTAG,0.312
22,TATCGATA,0.285
23,ACGTACCG,-0.111

row,Sequence,PBM E-score
1,CAACCCGG,0.213
2,AGAAGCTA,-0.265
3,CTAACCGC,0.223
4,CATCCTCC,-0.176
5,CTTAGAGA,-0.0526
6,GACCCCTA,0.276
7,GTACTGTA,0.0704
8,AAGGTAAA,0.187
9,AAGTAACC,0.393
10,AAAAGGGA,-0.0112
11,GAGGTTAC,0.473
12,CAGGTTCG,-0.158
13,GCAACCTA,0.106
14,TAACCCTA,0.462
15,ACCTCGCG,0.109
16,CAATGCAA,0.0301
17,AACTAATA,0.314
18,ACCCTCCA,0.341
19,AAATAGCT,-0.141
20,TGGGGTAA,0.347
21,CTGAAGCC,-0.31
22,GTTGAAGA,-0.0696
23,AGACGGGC,-0.112

# Source: the supplement of paper PMC3334620
